Sampled rows, rich in hits. Any-hit rate of the full collection: about 28%.
CYP2C9 inh: blockers of cytochrome P450 2C9 activity – biochemical, luminescence, ADME assay, primary screen | CYP2C9 Supersomes, luciferin-H conversion | inhibition, % at 5 µM | 96,000 tested, 20% active;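 active means blocking of liver enzyme CYP2C9 beyond about 50% at 5 µM, limit read from the data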
hDAT+cocaine: changed hDAT dopamine uptake under cocaine IC80, either direction, primary screen, cocaine antagonist project, cell-based, LLC-PK1 hDAT, [14C]-dopamine uptake, MLSMR; LLC-PK1 hDAT cells, [14C]-dopamine uptake with cocaine IC80; actives deviate in either direction; B-score at 10 µM; AID 449768, 2010; 110,000 tested, 1.3% active; Sodium-dependent dopamine transporter (Homo sapiens), Q01959;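 active means Z score or B-score, a plate-position-corrected score, falls beyond the plate's 99.7% confidence bounds, in either direction; inactive means both scores lie inside the 99.7% bounds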;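 further: scored against the spread of the other compound wells on the same plate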
D1 allo mod: D1 CRE-luciferase signal change, two-sided – cell-based, HEK293 D1, dopamine EC30, D1 allosteric modulator project, primary screen | D(1A) dopamine receptor (Homo sapiens), P21728 | 58,000 tested, 5.9% active | AID 641, 2007 | B-score at 10 µM | dopamine EC30 potentiation; actives deviate in either direction;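 active means luminescence count or its row- and column-corrected plate score outside the 99.7% band of the plate's sample wells, on either side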
CYP2C19 activ: human CYP2C19 activators, primary screen, biochemical, luminescence; Cytochrome P450 2C19 (Homo sapiens), P33261; recombinant CYP2C19, luciferin-H EGE luminescence; hits give high values; 0 = fully inhibited enzyme, 1 = untreated enzyme; activation factor at 5 µM; 96,000 tested, under 10 active; AID 1025, 2008;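 active means activation factor of at least 2 at 5 µM in the primary screen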;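 further: 0 = wells with 2.5 mM tranylcypromine and 1 = vehicle-only wells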
Target sequence (P33261 whole entry, looked up): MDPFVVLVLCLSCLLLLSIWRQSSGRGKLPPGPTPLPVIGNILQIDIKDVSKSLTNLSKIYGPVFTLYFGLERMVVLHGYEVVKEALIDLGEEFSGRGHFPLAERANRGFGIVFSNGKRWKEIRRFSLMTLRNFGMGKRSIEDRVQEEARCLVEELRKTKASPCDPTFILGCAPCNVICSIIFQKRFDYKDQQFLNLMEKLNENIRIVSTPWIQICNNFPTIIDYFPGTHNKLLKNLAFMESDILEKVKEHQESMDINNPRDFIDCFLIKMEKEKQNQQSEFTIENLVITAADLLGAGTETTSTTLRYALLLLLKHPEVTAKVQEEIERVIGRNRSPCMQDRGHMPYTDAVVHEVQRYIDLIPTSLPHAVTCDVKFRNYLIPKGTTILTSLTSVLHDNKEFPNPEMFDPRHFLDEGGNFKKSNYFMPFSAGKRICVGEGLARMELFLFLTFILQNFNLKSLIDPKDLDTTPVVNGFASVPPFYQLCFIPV
CYP2C9 activ: human CYP2C9 activators, primary screen, biochemical, luminescence. Cytochrome P450 2C9 (Homo sapiens), P11712. recombinant CYP2C9, luciferin-H conversion; hits give high values; factor 1 = untreated enzyme, 0 = blocked. 96,000 tested, 1.4% active. activation factor at 5 µM. AID 1024, 2008;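 active means activation factor of 2 or more for CYP2C9 at a 5 µM dose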;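 further: 0 = sulfaphenazole-blocked wells and 1 = vehicle-only wells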
CYP2C19 inh: blockers of cytochrome P450 2C19 activity – biochemical, luminescence, ADME assay, primary screen. P33261. CYP2C19 Supersomes, luciferin-H EGE luminescence, 30 min. inhibition, % at 5 µM. 96,000 tested, 21% active. AID 778, 2007;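 active means CYP2C19 inhibition above a set limit at 5 µM in the primary screen, cut at about 50% in these data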;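 further: plate controls were negative control wells for no effect and 2.5 mM tranylcypromine positive control for full effect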
An asterisk follows results filed as active.

Results for CC(C)(C)NS(=O)(=O)c1ccc(CCC(=O)NCc2ccc3c(c2)OCO3)cc1 ?
hDAT+cocaine: 2.6

How did CCCn1nc([N+](=O)[O-])c(C(C#N)c2nc3ccccc3s2)c(Cl)c1=O (stereo not drawn) do in these assays?
CYP2C9 inh: 99*; hDAT+cocaine: -1.8; CYP2C19 activ: 1; CYP2C9 activ: 0; CYP2C19 inh: 5

How did Cc1ccc(-c2nnc(N(C)C(=O)c3ccccn3)s2)cn1 do in these assays?
CYP2C9 inh: 6; hDAT+cocaine: -2.2; D1 allo mod: -0.76; CYP2C19 activ: 1; CYP2C9 activ: 0.9; CYP2C19 inh: 2

How did O=C(c1ccc(CS(=O)(=O)c2ccc(Br)cc2)o1)N1CCN(c2ncccn2)CC1 do in these assays?
CYP2C9 inh: 81*; hDAT+cocaine: -0.28; D1 allo mod: 0.32; CYP2C19 activ: 0.4; CYP2C9 activ: 0.2; CYP2C19 inh: 56*

What do the screens show for `COCCNC(=O)CSc1nc2cc3c(cc2c(=O)n1Cc1ccco1)OCO3`?
CYP2C9 inh: 53*; hDAT+cocaine: 0.24; CYP2C19 activ: 0.1; CYP2C9 activ: 0.5; CYP2C19 inh: 93*

Results for CCN(CC)CCCN=Cc1c(O)n(Cc2ccccc2)c(=O)c2ccccc12 ?
CYP2C9 inh: 22; hDAT+cocaine: -0.33; CYP2C19 activ: 0.8; CYP2C9 activ: 0.8; CYP2C19 inh: 17

Results for COc1cccc(CNc2ccc(F)c(Cl)c2)c1OC ?
CYP2C9 inh: 10; hDAT+cocaine: 0.25; CYP2C19 activ: 0.5; CYP2C9 activ: 0.9; CYP2C19 inh: 47

How did COc1ccc(-n2nnc3c(=O)n(C/C=C/c4ccccc4)cnc32)cc1 do in these assays?
CYP2C9 inh: 20; hDAT+cocaine: 0.042; D1 allo mod: -0.91; CYP2C19 activ: 1; CYP2C9 activ: 0.8; CYP2C19 inh: -1

Results for O=C(C1CC(c2ccc(F)cc2)=NO1)N1CCN(c2ccccc2)CC1 (stereo not drawn) ?
CYP2C9 inh: 14; hDAT+cocaine: 0.26; D1 allo mod: -0.61; CYP2C19 activ: 0.9; CYP2C9 activ: 0.9; CYP2C19 inh: 8

How did Cc1csc(SCC(=O)Nc2ccc(S(=O)(=O)N3CCCC3)cc2)n1 do in these assays?
CYP2C9 inh: 94*; hDAT+cocaine: 1.1; D1 allo mod: 0.9; CYP2C19 activ: 0.4; CYP2C9 activ: 0.1; CYP2C19 inh: 65*

Results for O=C(NCc1ccccc1)c1onc(CSc2ccccn2)c1C(=O)NCc1ccccc1 ?
hDAT+cocaine: 1.6

What do the screens show for `CCc1nnc(NC(=O)C2Cc3ccccc3CN2S(=O)(=O)c2ccc(C)cc2)s1` (stereo not drawn)?
CYP2C9 inh: 64*; hDAT+cocaine: 0.49; CYP2C19 activ: 0; CYP2C9 activ: 0.4; CYP2C19 inh: 99*

Results for COc1nc(N/N=C/c2ccccc2F)nc(N2CCCCC2)n1 ?
CYP2C9 inh: 2; hDAT+cocaine: 0.074; CYP2C19 activ: 0.9; CYP2C9 activ: 1; CYP2C19 inh: 6

Results for CCn1c(NC(=O)c2cccs2)c(-c2cccs2)c(=O)c2ccccc21 ?
CYP2C9 inh: 93*; hDAT+cocaine: -0.27; D1 allo mod: -0.46; CYP2C19 activ: 0.9; CYP2C9 activ: 0.1; CYP2C19 inh: 10

How did COc1ccc(CCNC(=O)c2c(O)c3c([nH]c2=O)CCCC3)cc1OC do in these assays?
hDAT+cocaine: -0.71; D1 allo mod: -0.15

Results for O=C(NCc1ccccn1)C1CCCN(S(=O)(=O)c2cccc3nsnc23)C1 (stereo not drawn) ?
CYP2C9 inh: -3; hDAT+cocaine: 0.47; D1 allo mod: 2.4; CYP2C19 activ: 1.1; CYP2C9 activ: 1; CYP2C19 inh: -13

What do the screens show for `O=S(=O)(NCc1ccccc1)c1ccc(Cl)cc1`?
CYP2C9 inh: 72*; hDAT+cocaine: -0.83; CYP2C19 activ: 0.2; CYP2C9 activ: 0.3; CYP2C19 inh: 80*

What do the screens show for `Cc1cc(N2CCCC2)ccc1/C=N/n1cnnc1`?
CYP2C9 inh: 86*; hDAT+cocaine: -0.63; D1 allo mod: 0.18; CYP2C19 activ: 0; CYP2C9 activ: 0.1; CYP2C19 inh: 99*

How did O=C(COc1ccc(-c2nnco2)cc1)NC1CCCc2ccccc21 (stereo not drawn) do in these assays?
CYP2C9 inh: 86*; hDAT+cocaine: 1.8; D1 allo mod: 1.2; CYP2C19 activ: 0; CYP2C9 activ: 0.1; CYP2C19 inh: 98*

How did O=C1C(Nc2ccccc2)=C(N2CCCCC2)C(=O)c2ccccc21 do in these assays?
CYP2C9 inh: 50; hDAT+cocaine: -5*; CYP2C19 activ: 0.3; CYP2C9 activ: 0.5; CYP2C19 inh: 68*

Results for O=C(NCC1(c2ccccc2)CCCC1)C(=O)N1CCOCC1 ?
hDAT+cocaine: -0.64

What do the screens show for `COc1ccccc1NC(=S)N(CCc1nc2cc(C)c(C)cc2[nH]1)Cc1cccnc1`?
CYP2C9 inh: -82; hDAT+cocaine: 1.7; CYP2C19 activ: 0.8; CYP2C9 activ: 1.8; CYP2C19 inh: 19

Results for CCc1nnc(NC(=O)C2CCCN2C(=O)Nc2ccccc2OC)s1 (stereo not drawn) ?
CYP2C9 inh: 34; hDAT+cocaine: -0.47; D1 allo mod: -0.51; CYP2C19 activ: 0.8; CYP2C9 activ: 0.7; CYP2C19 inh: 16

Results for Cn1c(SCC(=O)n2c3c(c4ccccc42)CCCC3)nnc1-c1ccccc1 ?
CYP2C9 inh: -100; hDAT+cocaine: 0.25; CYP2C19 activ: 0.3; CYP2C9 activ: 2*; CYP2C19 inh: 69*

How did CCCCOC(=O)c1ccc(NC(=O)c2cc(Cl)ccc2OC)cc1 do in these assays?
CYP2C9 inh: -148; hDAT+cocaine: 0.4; CYP2C19 activ: 0.8; CYP2C9 activ: 2.5*; CYP2C19 inh: 23

What do the screens show for `CCC(C)NC(=O)c1cn(C)c(=O)c2cc(OC)c(OC)cc12` (stereo not drawn)?
CYP2C9 inh: -5; hDAT+cocaine: 0.023; CYP2C19 activ: 0.6; CYP2C9 activ: 1.1; CYP2C19 inh: 41

Results for COC(=O)C1=C(C)N(CC2CC2)C(=O)N[C@H]1c1ccc(Br)cc1 ?
hDAT+cocaine: 0.016

How did O=C(Nc1ccc(-c2cn3ccsc3n2)cc1)c1ccc(F)c(S(=O)(=O)N2CCOCC2)c1 do in these assays?
CYP2C9 inh: 46; hDAT+cocaine: -0.16; CYP2C19 activ: 0.8; CYP2C9 activ: 0.5; CYP2C19 inh: 15

How did O=C(c1ccc(-n2cccc2)cc1)N1CCN(Cc2ccccc2)CC1 do in these assays?
CYP2C9 inh: 5; hDAT+cocaine: 1.6; CYP2C19 activ: 0.9; CYP2C9 activ: 1; CYP2C19 inh: 14

High-throughput results: PubChem, several laboratories
